CRE-bla Fsk: modulators of forskolin-stimulated CRE signaling in CHO cells; CHO CRE-bla reporter (cAMP response element driving beta-lactamase), forskolin EC10, beta-lactamase ratio; Potency, µM (highest dose often 38.2 µM), usual class: activators; actives 2.5% (n = 71,000); active means well fitted activation curve with a large enough effect in the signal ratio, with a control signal flat, not every such curve was filed as active; inconclusive means small, poorly fitted or top-dose-only effect, or effect the other way, or a change in a side signal; the % refers to the signal ratio
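Modulation of forskolin-driven signalling is measured in CHO cells carrying a CRE-controlled beta-lactamase reporter. Cells are stimulated with EC10 NKH 477 in the presence of titrated compound for 3 h at 37 °C, then loaded with CCF4 for 2 h at room temperature.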
HADH2 inhib: inhibitors of human HADH2 dehydrogenase; recombinant HADH2, NADH fluorescence, beta-hydroxybutyryl-CoA; AID 886; Potency, µM (top dose mostly 57.1 µM), actives largely listed as inhibitors; actives 3.4% (n = 73,000); further: nearly all actives have a fitted effect of over 60% in size
Target sequence (Q99714 whole entry, looked up, one chain of several): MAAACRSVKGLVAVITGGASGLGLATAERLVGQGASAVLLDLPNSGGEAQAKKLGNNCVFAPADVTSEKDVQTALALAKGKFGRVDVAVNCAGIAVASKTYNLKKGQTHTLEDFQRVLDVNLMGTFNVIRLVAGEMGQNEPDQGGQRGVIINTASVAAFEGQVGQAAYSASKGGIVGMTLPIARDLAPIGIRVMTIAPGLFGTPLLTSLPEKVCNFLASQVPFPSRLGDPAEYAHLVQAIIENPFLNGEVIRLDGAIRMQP
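NADH fluorescence (ex 360/em 450 nm) read every 30 s for 4 min; activity taken as last-minus-first time point difference. Enzyme 20 nM, NAD+ 1 mM, beta-hydroxybutyryl-CoA 90 uM, pH 9.0 Tris buffer.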
HSD17B inh: blocks hydroxysteroid 17-beta dehydrogenase activity | actives 7.6% (n = 75,000) | Q99714 | AID 893 | Potency, µM (doses to about 57.1 µM), usual class: inhibitors | recombinant HSD17B10, NADH fluorescence kinetic;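 further: the protocol describes HADH2 (HSD17B10) and not the HSD17B4 of the title; nearly all actives have a fitted effect of over 70% in size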
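His-tagged E. coli-expressed HADH2 at 20 nM in 100 mM Tris-HCl pH 9.0 with 0.01 % Tween-20, preincubated 15 min with compound at room temperature. Reaction with 1 mM NAD+ and 90 uM beta-hydroxybutyryl coenzyme A; NADH fluorescence (360/450 nm) read kinetically over 4 min, last minus first point.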
4MU fluor: 4-MU region autofluorescence; compound autofluorescence, 340/450 nm, 4-MU equivalents; active compounds read high; max dye-equivalent concentration, M; actives 11% (n = 59,000); AID 589; in the data active means max dye-equivalent concentration above about 10 nM; inconclusive means mostly about 1.1 nM to 9.6 nM
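Compounds in 100 mM Tris, pH 8.0, incubated 15 min at room temperature, then fluorescence read at 340 nm excitation/450 nm emission. Signal converted to 4-MU dye-equivalent concentration using an on-plate six-point 4-MU standard curve.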
A350 fluor: compound fluoresces in the Alexa 350 spectral region | Compound autofluorescence, 340/450 nm, Alexa 350 dye-equivalents; active compounds read high | max dye-equivalent concentration, M | actives 11% (n = 59,000); in the data active means max dye-equivalent concentration above about 10 nM; inconclusive means mostly about 1.1 nM to 9.6 nM
AID923: qHTS Assay for Allosteric/Competitive Inhibitors of Caspase-1: Spectroscopic Profiling in AFC Spectral Region | Potency, µM (highest dose often 57.5 µM), usual class: activators | compound fluorescence, AFC spectral region (405/520 nm) | actives 1.1% (n = 75,000) | AID 923, 2007
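Compound autofluorescence profiled at 405 nm ex/520 nm em during kinetic caspase 1 run (50 nM enzyme, 5 uM Ac-WEHD-AFC, HEPES pH 7.5, 10 mM DTT). Titration up to 57 uM; baseline from regression intercept, normalized to AFC standard curve.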
Numbers stand for hits; [ ] = dose if it differs, or a comment. Compounds with a hit are over-represented: about 14% of the library has one in this group of screens. Unless noted, the call rests on the fitted dose curve; in most records, active means well fitted curve in the direction sought with a large enough effect; inconclusive means small, poorly fitted or top-dose-only effect, or another doubt; inactive means no such curve, though single readings can be large; an effect the other way counts as inactive or inconclusive.

Screening O=C(Nc1ccc(Cl)cc1)Nc1ccccc1C(=O)NCc1ccco1 returned CRE-bla Fsk inactive, HADH2 inhib inactive, HSD17B inh inconclusive, 4MU fluor 1.14e-08M, A350 fluor 1.22e-08M and AID923 inactive.
Screening COc1ccc(OCC(O)Cn2c(Br)nc3c2c(=O)[nH]c(=O)n3C)cc1 (centres undefined) returned CRE-bla Fsk inconclusive, HADH2 inhib inactive, HSD17B inh inactive, 4MU fluor 8.2e-08M, A350 fluor 7.8e-08M and AID923 inactive.
O=C(c1ccco1)N1CCN(c2ncnc3c2[nH]c2ccc(Br)cc23)CC1 was read as CRE-bla Fsk 0.251µM, HADH2 inhib inactive, HSD17B inh inconclusive, 4MU fluor inconclusive, A350 fluor inconclusive and AID923 inactive.
C/C=C/CSc1nc2c(c(=O)[nH]c(=O)n2C)n1Cc1ccc(C)cc1 was read as CRE-bla Fsk 7.94µM, HADH2 inhib inactive, HSD17B inh inactive and AID923 inactive.
`Cc1noc(C)c1C(=O)N1CCC2(CCCN(c3ncccn3)C2)CC1` gave CRE-bla Fsk inactive, HADH2 inhib inactive, HSD17B inh inconclusive, 4MU fluor inactive, A350 fluor inactive and AID923 inactive.
For CN1CCN(Cc2nc3cccc4c3c([n+]2[O-])-c2ccccc2-4)CC1 the results were CRE-bla Fsk inactive[7.6 µM], HADH2 inhib inactive[11.4 µM], HSD17B inh inactive[11.4 µM], 4MU fluor inactive, A350 fluor inactive and AID923 inactive[11.5 µM].
Screening COc1ccc(OC2C=CC(C#Cc3ccc(C(C)(C)C)cc3)OC2CO)cc1 (centres undefined) returned HADH2 inhib inactive[11.4 µM], HSD17B inh inactive[11.4 µM] and AID923 inactive[11.5 µM].
For NCCC[C@@H](CC(=O)N[C@@H]1CCNC[C@H]1C(=O)N[C@H](CC(=O)N[C@@H](CCC(=O)O)CC(=O)O)Cc1ccccc1)NC(=O)C[C@H](Cc1c[nH]c2ccccc12)NC(=O)[C@@H]1CNCC[C@H]1N the results were CRE-bla Fsk inactive and HADH2 inhib inactive.
For Cc1cccnc1NC(=O)c1c(O)c2cccc3c2n(c1=O)CCC3 the results were CRE-bla Fsk inactive, HADH2 inhib inactive, HSD17B inh inactive, 4MU fluor inconclusive, A350 fluor inconclusive and AID923 inactive.
Screening COc1ccc(Cc2nn3c(-c4cc(OC)c(OC)c(OC)c4)nnc3s2)cc1 returned CRE-bla Fsk 5µM, HADH2 inhib 7.9µM, HSD17B inh inactive, 4MU fluor inactive, A350 fluor inactive and AID923 inactive.
COc1cc2c3cc1Oc1cc(ccc1O)C[C@@H]1c4c(cc(OC)c(O)c4Oc4ccc(cc4)C[C@H]3[N+](C)(C)CC2)CC[N+]1(C)C was read as CRE-bla Fsk inactive[7.6 µM], HADH2 inhib inactive[11.4 µM], HSD17B inh inactive[11.4 µM], 4MU fluor inconclusive, A350 fluor inconclusive and AID923 inactive[11.5 µM].
Screening COC(=O)c1cn(CC(=O)NCc2ccco2)c2ccccc12 returned CRE-bla Fsk inactive, HADH2 inhib inconclusive, HSD17B inh inactive, 4MU fluor 1.1e-08M, A350 fluor 1.1e-08M and AID923 inactive.
CCOC(=O)c1sc2ccc(S(=O)(=O)N3CCCCC3)cc2c1N was read as CRE-bla Fsk inconclusive, HADH2 inhib inactive, HSD17B inh inconclusive, 4MU fluor 4.24e-08M, A350 fluor 6.16e-08M and AID923 inactive.
Screening Brc1ccc([C@H]2CN3CCSC3=N2)cc1 returned CRE-bla Fsk inactive, HADH2 inhib inactive, HSD17B inh inactive, 4MU fluor 1.2e-08M, A350 fluor 1.2e-08M and AID923 inactive.
For O=C(Nc1ccccc1C(=O)NCc1ccco1)c1ccccc1 the results were CRE-bla Fsk inconclusive, HADH2 inhib inactive, HSD17B inh inactive and AID923 inactive.
CCOC(=O)c1sc2ncnc(N3CCN(C(=O)OCC)CC3)c2c1C was read as CRE-bla Fsk inconclusive, HADH2 inhib inactive, HSD17B inh inactive, 4MU fluor inactive, A350 fluor inactive and AID923 inactive.
COc1ccccc1NC(=O)N(CCCN1CCOCC1)Cc1cc2cc3c(cc2[nH]c1=O)OCO3 was read as CRE-bla Fsk inactive, HADH2 inhib inconclusive, HSD17B inh inconclusive, 4MU fluor 2.14e-07M, A350 fluor 1.65e-07M and AID923 inactive.
For O=C(c1ccco1)N1CCN(c2ncnc3c(-c4ccccc4)nsc23)CC1 the results were CRE-bla Fsk inactive, HADH2 inhib inconclusive, HSD17B inh 31.6µM, 4MU fluor 3.58e-08M, A350 fluor 3.44e-08M and AID923 inactive.
Screening CCC(=O)Nc1nc2ccccc2n1CCN(C)C returned 4MU fluor 2.6e-08M and A350 fluor 3e-08M.
For COc1cc(-c2nnc3sc(Cc4ccccc4)nn23)cc(OC)c1OC the results were CRE-bla Fsk 10µM, HADH2 inhib inconclusive, HSD17B inh inactive, 4MU fluor inactive, A350 fluor inconclusive and AID923 inactive.
For C/C(Cl)=C/Cn1c(NCCCn2ccnc2)nc2c1c(=O)[nH]c(=O)n2C the results were CRE-bla Fsk inactive, HADH2 inhib inactive, HSD17B inh inactive, 4MU fluor inactive, A350 fluor inactive and AID923 inactive.
CC(=O)OC[C@H]1O[C@@H](ON=C(C)C)[C@H](OC(C)=O)[C@@H](OC(C)=O)[C@H]1OC(C)=O was read as HADH2 inhib inconclusive, HSD17B inh inactive[11.4 µM] and AID923 inactive[11.5 µM].
CC1CCC/C(=C\Nc2ccc3c(c2)OCO3)C1=O (centres undefined) was read as CRE-bla Fsk inactive, HADH2 inhib inconclusive, HSD17B inh inactive, 4MU fluor inconclusive, A350 fluor inconclusive and AID923 inactive.
`COc1ccc(NC(=O)N2CCCC3(CCN(C(=O)c4cc(C(F)(F)F)cc(C(F)(F)F)c4)CC3)C2)cc1` gave CRE-bla Fsk inconclusive, HADH2 inhib inactive, HSD17B inh inactive, 4MU fluor inactive, A350 fluor inactive and AID923 inactive.
For O=C1C[C@@H](O)[C@@H](O)[C@H]2[C@@H]3C(=O)N(C[C@@H]4CCCO4)C(=O)[C@@H]3CC[C@H]12 the results were HADH2 inhib inactive[11.4 µM], HSD17B inh inactive[11.4 µM] and AID923 inactive[11.5 µM].
Screening O=C(Cn1nnc2c(cnn2-c2ccc(F)cc2)c1=O)c1ccccc1F returned CRE-bla Fsk inactive, HADH2 inhib inactive, HSD17B inh inactive, 4MU fluor 6.8e-08M, A350 fluor 5.7e-08M and AID923 inactive.
CCCCNC(=O)CC1N=C2c3ccccc3N=C(SCC(=O)Nc3ccccc3C)N2C1=O (centres undefined) was read as CRE-bla Fsk inactive, HADH2 inhib inconclusive, HSD17B inh 25µM, 4MU fluor 1.2e-07M, A350 fluor 1e-07M and AID923 inactive.
`Oc1c(C(O)(c2ccccc2)c2ccc3ccccc3c2O)ccc2ccccc12` gave CRE-bla Fsk inactive[7.6 µM], HADH2 inhib inconclusive, HSD17B inh inactive[11.4 µM], 4MU fluor inactive, A350 fluor inactive and AID923 inactive[11.5 µM].
Screening O=S(=O)(NCc1ccccc1)c1ccc2c(c1)OCCO2 returned CRE-bla Fsk inactive, HADH2 inhib inactive, HSD17B inh inactive, 4MU fluor inactive, A350 fluor inactive and AID923 inactive.
`Cc1ccc2c(COC(=O)c3n[nH]c4ccccc34)cc(=O)oc2c1` gave CRE-bla Fsk inconclusive, HADH2 inhib inactive, HSD17B inh 32µM, 4MU fluor inactive, A350 fluor inactive and AID923 inactive.
